In PubChem BioAssay (NCATS) one finds Potency and activity change, negative = viability loss data, which are given here for 23 compounds.

Results filed as inconclusive are left out. Entries that show only a call come without a potency. Unmarked numbers belong to inactive results. The source made the active and inactive calls. The call rests on the fitted dose curve; in most records, active means well fitted inhibition curve with a large enough effect; inconclusive means small, poorly fitted or top-dose-only effect; inactive means flat fitted curve, though single readings scatter.

The assay can be described thus: Primary qHTS for inhibitors of nuclear receptor binding SET domain protein 2 (NSD2) in an isogenic RCH-ACV NSD2 p.E1099K mutant (9B) (AID 1645876). Further: nearly all actives have a fitted effect of over 70% in size. The following applies: RCH-ACV (leukaemia line) NSD2 E1099K (9B) viability, CellTiter-Glo, 72 h; series mostly up to 44.9 µM.
For the compound `CC(C)=CCCC1(C)Oc2cc3c(c4c2C2C(O4)C(C)(O)CCC21)CN(C(CCC(=O)O)C(=O)O)C3=O` (stereo not drawn), the Potency result is “inactive”.

As to `C=CC1(C)C=C2C(O)CC3C(C)(C(=O)O)CCCC3(C)C2CC1` (stereo not drawn), the Potency entry was “inactive”.

In the case of `C=C1CC2(C(=O)O)CC1CCC2C1(C)CCCC2(C)C(=O)OC(O)C21` (stereo not drawn), the Potency result is “inactive”.

Turning to `CC1(C)NC2N(C1=O)c1ccccc1C2(O)CC(C(=O)O)n1cnc2ccccc2c1=O` (stereo not drawn), the Potency entry was “inactive”.

For the compound `COc1ccc2c(c1)O[C@H](O[C@@H]1O[C@H](CO)[C@@H](O)[C@H](O)[C@H]1O)C(=O)N2`, the Potency result is “inactive”.

As to `CC1=CCC2C(C)(CO)CCCC2(CO)C1CO` (stereo not drawn), the Potency entry is “inactive”.

`O=C(NN1CCCCC1)c1nn(-c2ccc(Cl)cc2Cl)c(-c2ccc(C#Cc3ccc(C(F)(F)F)cc3)s2)c1CNS(=O)(=O)N1CCCC1`: the Potency result was “inactive”.

As for `CCCCS(=O)(=O)Nc1ncnc(OCCOc2ncc(Br)cn2)c1-c1ccc(Br)cc1`, the Potency entry was “inactive”.

Turning to `C=C1CCC2C(C)(C)C(O)CCC2(C)C1CCC(C)CCOC(=O)CCC(=O)O` (stereo not drawn), the Potency entry was “inactive”.

On to `O=C(/C=C/c1ccc(O)cc1)OC[C@H]1O[C@@H](OC(=O)/C=C/c2ccccc2)[C@H](O)[C@@H](O)[C@@H]1O`, for which the Potency result is “inactive”.

`C[C@@H]1O[C@@H](O[C@H]2[C@H](O[C@H]3[C@H](O[C@H]4CC[C@@]5(C)C(CC[C@]6(C)C5CC=C5[C@@H]7CC(C)(C(=O)O)C[C@@H](O)[C@]7(C)CC[C@]56C)[C@@]4(C)CO)O[C@H](C(=O)O)[C@@H](O)[C@@H]3O)O[C@H](CO)[C@H](O)[C@@H]2O)[C@H](O)[C@H](O)[C@H]1O` (stereo partly drawn): the activity change, negative = viability loss was -4.48% [at 9.23 µM].

For the compound `CCC[C@@H]1C[C@@H](C(=O)N[C@H](C(C)Cl)[C@H]2O[C@H](SC)[C@H](O)[C@@H](O)[C@H]2O)N(C)C1` (stereo partly drawn), the Potency result was “inactive”.

Consider `COc1ccc(C(=O)O[C@H]2CC(C)=CC[C@@]3(C)[C@@H](OC(C)=O)C[C@@](O)(C(C)C)[C@H]23)cc1`, for which the Potency entry is “inactive”.

As to `COc1cc([C@H]2OC[C@@H]3[C@@H](c4ccc(O[C@@H]5O[C@H](CO)[C@@H](O)[C@H](O)[C@H]5O)c(OC)c4)OC[C@]23O)ccc1O`, the Potency entry was “inactive”.

Take `CCC(C)/C=C(C)/C=C/C1=CC2=C(Cl)C(=O)C(C)(OC(C)=O)C(=O)C2=CN1CCCC(=O)O` (stereo not drawn): the Potency result is “inactive”.

Regarding `CC(/C=C/C1(O)C2(C)COC1(C)CC(=O)C2)O[C@@H]1O[C@H](CO)[C@@H](O)[C@H](O)[C@H]1O` (stereo partly drawn), the Potency result is “inactive”.

Take `C[C@@H](OC(=O)/C=C/c1ccc(O)cc1)C1=C[C@]2(C=C[C@@H]3C(C(=O)O)=CO[C@@H](O[C@@H]4O[C@H](CO[C@@H]5O[C@H](CO)[C@@H](O)[C@H](O)[C@H]5O)[C@@H](O)[C@H](O)[C@H]4O)[C@@H]32)OC1=O`: the Potency entry is “inactive”.

On to `C=C1CCC2(OC1)OC1CC3C4CC=C5CC(O)CC(O[C@@H]6OC[C@@H](O)[C@H](O)[C@H]6O)C5(C)C4CCC3(C)C1(O)C2C` (stereo partly drawn), for which the Potency entry was “inactive”.

As for `CCOc1nc2cccc(C(=O)O)c2n1Cc1ccc(-c2ccccc2-c2noc(=O)[nH]2)cc1`, the Potency entry was “inactive”.

For `C=C1CCC2C(OC(=O)C2(O)COC(C)=O)C2C(=C)C(O)CC12` (stereo not drawn), the Potency entry was “inactive”.

Regarding `C=C1C2=CC(O)C(C)C1(C)CC/C(C)=C/CCC1(C)OC1C2=O` (stereo not drawn), the Potency entry was “inactive”.

`C=C1CCC2C(C)(CO[C@@H]3O[C@H](CO)[C@@H](O)[C@H](O)[C@H]3O)C(O)CCC2(C)C1C(=O)CC1=CCOC1=O` (stereo partly drawn): the Potency result is “inactive”.

Consider `OC[C@H]1O[C@@H](OC(CCCCc2ccc(O)cc2)CCc2ccc(O)cc2)[C@H](O[C@@H]2OC[C@](O)(CO)[C@H]2O)[C@@H](O)[C@@H]1O` (stereo partly drawn), for which the Potency result is “inactive”.
